Experimental data taken from PubChem BioAssay (NCI).
About 83,000 compounds went through this panel and 20% of them were active in at least one assay; those are over-represented in the sample as a whole.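 Interpretation: 100, growth as untreated; towards 0, rising growth inhibition; 0, no net growth; 0 to -100, cell death. Compounds scoring below 10 were considered active.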 Values without a mark were called inactive. Active and inactive are the calls of the source.

Experiments:
Experiment in all cases: NCI-60 one-dose screen, 48 h (100 = growth as untreated, 0 = no growth, -100 = all killed)
Conditions in all cases: 10 µM unless noted
[1] = system: DU-145 prostate
[2] = system: K-562 leukemia
[3] = system: MALME-3M melanoma
[4] = system: MDA-MB-231 breast
[5] = system: RXF 393 renal
[6] = system: SF-268 CNS
[7] = system: SF-295 CNS
[8] = system: SF-539 CNS
[9] = system: UACC-257 melanoma
[10] = system: M14 melanoma
[11] = system: HCT-15 colon
[12] = system: HT29 colon
[13] = system: SNB-75 CNS
[14] = system: SNB-19 CNS
[15] = system: U251 CNS
[16] = system: PC-3 prostate
[17] = system: SK-MEL-5 melanoma
[18] = system: UACC-62 melanoma
[19] = system: LOX IMVI melanoma
[20] = system: SK-MEL-28 melanoma

SMILES	growth [1] [%]	growth [2]	growth [3]	growth [4]	growth [5]	growth [6] [%]	growth [7]	growth [8]	growth [9]	growth [10]	growth [11] [%]	growth [12]	growth [13]	growth [14]	growth [15]	growth [16]	growth [17]	growth [18]	growth [19]	growth [20]
O=c1c2c3c(sc2n2c(-c4cn(-c5ccccc5)nc4-c4ccc(Cl)cc4)nnc2n1Cc1ccccc1)CCCC3	103	89.7%	97.4%	80.3%	94.5%	99.7	98.5%	90.3%	118%	60.3%	104	113%	66.8%	97.9%	98.2%	95.3%	95.8%	90.6%	72.3%	
O=C1c2cccc(NCCN=Cc3cc([N+](=O)[O-])ccc3O)c2C(=O)c2c(NCCN=Cc3cc([N+](=O)[O-])ccc3O)cccc21	67	28.6%	85.1%	58.9%	74.5%	40	73%	70.8%	104%	102%	82	37.1%	65.9%	50.4%	44.5%	50%	92.1%	90.2%	58.6%	
CNC(=O)NCC1OC(n2cnc3c(NC(=O)Nc4ccccc4)ncnc32)C(O[Si](C)(C)C(C)(C)C)C1CC(=O)N(C)OC (stereo not given)	25.3	16.1%	12.3%	15.2%	-68.2% (active)	33.2	-41.2% (active)	0.123% (active)	5.59% (active)	34.4%	11.9	-25.5% (active)	-7.28% (active)	37.2%	-15.2% (active)	-20.8% (active)	25.9%	34.4%	18.6%	7.73% (active)
COC(=O)c1c2c(c(C)[n+]([O-])c1C)C(=O)C(NCc1ccc(F)cc1)=CC2=O	42.5	9.12% (active)	-95.7% (active)	1.94% (active)	56.9%	23	69.1%	0.757% (active)	-36.8% (active)	2.89% (active)	14	7.24% (active)	128%	3.72% (active)	-13.9% (active)	3.57% (active)	-47.9% (active)	-35.5% (active)	20.3%	72.4%
O=c1cc(C2NNC(=S)N2)c2ccc3ccccc3c2o1 (stereo not given)	109	90.5%	104%	96.3%	87.4%	102	100%	94.1%	116%	102%	98.1	100%	105%	93.2%	96.8%	85.2%	96.8%	86.3%	87.5%	
COc1ccc(OC)c2c1[nH]c(=O)c1c3ncccc3cn21	26.3	32%	60.2%	41.4%	12.7%	34.2	-3.56% (active)	37.2%	37.4%	39.7%	22.8	-9.43% (active)	59.7%	30.3%	22.5%	33.6%	33.3%	23.4%	8.59% (active)	
CN(c1ccccc1)c1ccc2c(c1)OCCC21CC1Nc1cnccc1C(=O)O (stereo not given)	88.8	41.2%	67.5%	72.8%	76.4%	60.2	44.2%	52.7%	77.5%	81.2%	27.1	75.8%	67.3%	66.6%	43.9%	52.4%	48.7%	62%	34.3%	
NS(=O)(=O)c1ccc(-n2nc(C(=O)N/N=C\c3ccc(F)cc3)cc2-c2ccc(Cl)cc2)cc1	104	87.9%	89.9%	74%	89.5%	88.3	97%	88.1%	101%	-85.9% (active)	98.4	118%	57.1%	85.5%	93.3%	81.9%	93.5%	81.8%	90.9%	98.8%
